From paper PMC7819943, “Rice protein-binding microarrays: a tool to detect cis-acting elements near promoter regions in rice”
Over roughly 39,000 sequences, “fluorescence intensity (a.u.)” has its median near 4,300; the highest 2% begin near 39,000. For the sample, the highest values were picked, then their nearest neighbours and some sequences at random.

Target: T1, OsSMF1 (Oryza sativa, UniProt Q6ZLB0 1-436)
T1 sequence: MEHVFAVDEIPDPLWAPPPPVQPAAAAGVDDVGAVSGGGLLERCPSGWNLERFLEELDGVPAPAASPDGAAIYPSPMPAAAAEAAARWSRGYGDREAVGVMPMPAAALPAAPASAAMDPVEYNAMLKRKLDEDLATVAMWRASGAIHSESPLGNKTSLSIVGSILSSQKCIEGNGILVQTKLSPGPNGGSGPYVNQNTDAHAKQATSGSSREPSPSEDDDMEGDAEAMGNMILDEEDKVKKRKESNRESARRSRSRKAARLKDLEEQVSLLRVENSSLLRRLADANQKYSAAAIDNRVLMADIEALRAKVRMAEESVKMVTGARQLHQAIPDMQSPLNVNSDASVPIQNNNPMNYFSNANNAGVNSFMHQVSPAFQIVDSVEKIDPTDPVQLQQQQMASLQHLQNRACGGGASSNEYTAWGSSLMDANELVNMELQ
Assay: protein-binding microarray (RPBM); PBS, 2% BSA, 51.3 ng/ul salmon testes DNA, 50 uM zinc acetate, 200 nM TF, 25 C, 1 h; high values mean tight binding
Conditions: protein: recombinant; tags: N-terminal polyhistidine and DsRed monomer fusion (pET32a); chain copies: 2; label: CyDye5-dUTP incorporated in the synthesized complementary strand; 3' TTTTT single-stranded linker to array surface; dsDNA, one strand shown
Procedure, shortened: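 Transcription factors were each fused at the N-terminus to a polyhistidine tag plus DsRed and expressed in E. coli BL21-CodonPlus before Ni–NTA purification. Binding to a double-stranded custom Agilent array was carried out with 200 nM protein at 25 °C for 1 h in PBS, 2% BSA, salmon testes DNA and 50 µM zinc acetate. The binding signal is per-feature fluorescence intensity, in arbitrary units, on an Axon 4000B scanner.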

| Sequence | binding signal |
| --- | --- |
| CAAACTGCAACTCCAATATCACATTTTCTTTCTCTTTTCCCGGAGTCACCTAGTGCAG | 19700 fluorescence intensity (a.u.) |
| TGTTTATTGGCTTTGTCATATGATAAATGAATTAATTGTTCGGAGTCACCTAGTGCAG | 30500 fluorescence intensity (a.u.) |
| CCAACCAACATCCCACATCGAACCATGCATTATTTATGAACGGAGTCACCTAGTGCAG | 17300 fluorescence intensity (a.u.) |
| TTCATATCATATACGTACACGTGGAATAATTTGTAATTATCGGAGTCACCTAGTGCAG | 9010 fluorescence intensity (a.u.) |
| CCAAAATCAGATATCTTAGGATTCATATCGATGTCCAACACGGAGTCACCTAGTGCAG | 19200 fluorescence intensity (a.u.) |
| GCGCTTGCGCCTGACCGCCGCGTGACGACATGTTGTCACCCGGAGTCACCTAGTGCAG | 6800 fluorescence intensity (a.u.) |
| TGGGTCCCTCCATGCTGAGTCAGCTTGTCAATCGGGTCAACGGAGTCACCTAGTGCAG | 21900 fluorescence intensity (a.u.) |
| GCAGTCTTGTAGTCTCGTGCACCAATCGTCGCGCCGCGGCCGGAGTCACCTAGTGCAG | 22300 fluorescence intensity (a.u.) |
| CACTGTTTGATGCTAAAACATATTACGTGTGCCGTTCATACGGAGTCACCTAGTGCAG | 3580 fluorescence intensity (a.u.) |
| TGCAAATTGTGCTTTTCTATTCTGTTGTGTCTTCTGCTTTCGGAGTCACCTAGTGCAG | 40700 fluorescence intensity (a.u.) |
| TTTCCCTGATAATAATAACCGACACGCGTAAGCTCTTGAACGGAGTCACCTAGTGCAG | 3360 fluorescence intensity (a.u.) |
| ATAAGTACGAATACTAAGTACGTGTGTGTTTGGAGGGTGTCGGAGTCACCTAGTGCAG | 4340 fluorescence intensity (a.u.) |
| AGAGGGACGTCGACGCGTGGTGCCGTGGTGGTGTCGCTCGCGGAGTCACCTAGTGCAG | 3400 fluorescence intensity (a.u.) |
| AGCAAATATTTACTGTAGTACTACACTGTCAAATCATGTACGGAGTCACCTAGTGCAG | 3610 fluorescence intensity (a.u.) |
| CATTTGTTTTATTTTAGCATTTGTCACTTACATGTGGGACCGGAGTCACCTAGTGCAG | 3180 fluorescence intensity (a.u.) |
| AAAATTGTTCAAAGGATGGCGTAACTTTGGCGTGGAATTACGGAGTCACCTAGTGCAG | 3180 fluorescence intensity (a.u.) |
| TTCAGGATGAATGGTACGTAACATGATAGGACACTATTCACGGAGTCACCTAGTGCAG | 48700 fluorescence intensity (a.u.) |
| TCCAAATAGCACGTACGCATGCATGCGTCCATGCCATCTCCGGAGTCACCTAGTGCAG | 3270 fluorescence intensity (a.u.) |
| TACTTAAGTGCCAAGTGTCAAAGTGTGTGTGGTTTTCTGCCGGAGTCACCTAGTGCAG | 4130 fluorescence intensity (a.u.) |
| CAGGTACTTAACTTTAGTCCCTGTCTTTAGACACTAATTTCGGAGTCACCTAGTGCAG | 5100 fluorescence intensity (a.u.) |
| GTACAGCAGGAATCGCTGCTGGCGTCGCTTCGTCGGTTGTCGGAGTCACCTAGTGCAG | 65100 fluorescence intensity (a.u.) |
| TGCTGATGTTGCTGCTAAAATTGCACCATTGTTGTGTAACCGGAGTCACCTAGTGCAG | 40700 fluorescence intensity (a.u.) |

| Sequence | binding signal |
| --- | --- |
| ACCTTGAGTTTGAGTGCGATTCCTCCCTTCTTTCGGTCACCGGAGTCACCTAGTGCAG | 21100 fluorescence intensity (a.u.) |
| ATGCAGGCCACCTCACGCCACACGCTGTATCGCGCCCATACGGAGTCACCTAGTGCAG | 5790 fluorescence intensity (a.u.) |
| TGGGATGATCAAATGACTGCCACACTGTCATGTTCCTCTGCGGAGTCACCTAGTGCAG | 3610 fluorescence intensity (a.u.) |
| CGCTCGACTTCTCTTCTCTCATACACGTGTCATTAAATTTCGGAGTCACCTAGTGCAG | 8480 fluorescence intensity (a.u.) |
| TACACTGGTGGATGTGAATCATTGGAATGCATGCCTCCTGCGGAGTCACCTAGTGCAG | 3810 fluorescence intensity (a.u.) |
| TCCTCCCAAAGATAATTCAGCTGATGATATTTCCATATCTCGGAGTCACCTAGTGCAG | 3210 fluorescence intensity (a.u.) |
| TACTTCTTCTAAATGCTATAGCCAGGGAATGCAAACGAGACGGAGTCACCTAGTGCAG | 42000 fluorescence intensity (a.u.) |
| ATATACTATTCTCATCTGTCATACACACATCACATCTTGACGGAGTCACCTAGTGCAG | 25700 fluorescence intensity (a.u.) |
| ACCAAATTTTAGCAATACCAAAATTTTGGCATAGTTGCCACGGAGTCACCTAGTGCAG | 7010 fluorescence intensity (a.u.) |
| CACCACTACCACGATCAGGCCCAAGAGATGATAAAGTGGCCGGAGTCACCTAGTGCAG | 46500 fluorescence intensity (a.u.) |
| CGTGGTGGACGGCCTCGACGAGGCGATCTGCCCGGTGGCGCGGAGTCACCTAGTGCAG | 3240 fluorescence intensity (a.u.) |
| TCTTCCAAATGAACTGGCAATATACTTGTACACGTTCTGTCGGAGTCACCTAGTGCAG | 3190 fluorescence intensity (a.u.) |
| GTAATTACAGCTCATGATTTTCTCTCTCTCTCTCTCTCTACGGAGTCACCTAGTGCAG | 19500 fluorescence intensity (a.u.) |
| GTAAGGCGTCCATGTGATGTCATTGTTGATGGGCAAGTGCCGGAGTCACCTAGTGCAG | 6430 fluorescence intensity (a.u.) |
| GGATTTAACACTAGAGACCCTAATTTTGCTGCTCAGGCGACGGAGTCACCTAGTGCAG | 28500 fluorescence intensity (a.u.) |
| ATGTCGAAAGGCCTATATGGGCCAGATGATGTGTCCAGGGCGGAGTCACCTAGTGCAG | 34600 fluorescence intensity (a.u.) |
| ACGATTAATTGTTTAGTAAGCGTGCTGACGTTAAACGAGACGGAGTCACCTAGTGCAG | 3690 fluorescence intensity (a.u.) |
| ATAATGCTGACTGAACTGCCATGTGTACGCCACGTAGACCCGGAGTCACCTAGTGCAG | 27600 fluorescence intensity (a.u.) |
| GCCGCACCGGTCGGTTTCAGCGCGTGTGACACGCAGATTCCGGAGTCACCTAGTGCAG | 3500 fluorescence intensity (a.u.) |
| GTCGCCGCCGCTCCTCCACCCCACGTGCCCCTCGTGGTGGCGGAGTCACCTAGTGCAG | 4350 fluorescence intensity (a.u.) |
| TTCCAACACTAGGATGGTATATGAACCACCAGGATACAAACGGAGTCACCTAGTGCAG | 41800 fluorescence intensity (a.u.) |
